# Records with an inconclusive call do not appear. Entries that show only a call come without a potency. Activity calls are given as the source filed them. Calls come from the whole dose curve; as a rule, active = well fitted inhibition curve with a large enough effect; inconclusive = small, poorly fitted or top-dose-only effect; inactive = flat fitted curve, though single readings scatter.
# Target: Calcium and integrin-binding protein 1 (Homo sapiens) (UniProt Q99828)
# Assay: Primary qHTS for Identification of Calcium Integrin Binding Protein 1 (CIB1) Competitor (AID 1508620); note: top concentration of the series differs between compounds
# Conditions: CIB1-GST / FITC-alphaIIb peptide fluorescence polarization; series mostly up to 114 µM
# Summary of the method: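 Fluorescence polarization competition: GST-tagged CIB1 (1 uM final) preincubated with compound 15 min at room temperature, then FITC-labelled alphaIIb peptide (100 nM final) added. After 15 min at room temperature, polarization read at Ex 480/Em 540.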
# Chain of Calcium and integrin-binding protein 1 (Homo sapiens) (Q99828 whole entry, looked up): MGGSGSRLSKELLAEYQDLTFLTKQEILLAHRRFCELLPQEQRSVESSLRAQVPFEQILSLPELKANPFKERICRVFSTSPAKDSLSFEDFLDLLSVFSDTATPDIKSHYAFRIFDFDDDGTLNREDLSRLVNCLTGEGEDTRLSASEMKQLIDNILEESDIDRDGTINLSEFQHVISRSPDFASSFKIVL
row,Compound,Potency
1,C=C(C=O)[C@]1(O)C[C@@]2(C)C(=CC1=O)C=C[C@H](OC(=O)/C=C/C=C/[C@H](C)CC)[C@@H]2C,inactive
2,CC(C)CC(=O)c1c(O)cc2c(c1O)C(CC(C)C)C1=C(O2)C(C)(C)C(=O)C(C)(C)C1=O (stereo unspecified),inactive
3,CC(=O)OC1CCC2(C)C(CCC3(C)C2CC=C2C4C(C)C(C)CCC4(C)CCC23C)C1(C)C(=O)O (stereo unspecified),inactive
4,CN1CCN(C2=Nc3ccccc3Nc3ccc(Cl)cc32)CC1,inactive
5,CCCCCCCCn1cc(CN(CC)CC)c2cc(-c3cnc(N)nc3)ccc21,inactive
6,CCc1c[nH]c2ncnc(N3CC[C@](N)(CNC(=O)c4ccc(F)cc4F)C3)c12,inactive

# Reference: PubChem BioAssay (NCATS)
